Sfp PPTase inh: qHTS Assay for Inhibitors of Bacillus subtilis Sfp phosphopantetheinyl transferase (PPTase); 4'-phosphopantetheinyl transferase ffp (Bacillus subtilis), Q9F4F7; Biochemical Sfp PPTase activity, qHTS; Potency, µM, most hits filed as inhibitors; hit rate 3.5% among 310,000; AID 1490, 2009;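 note: the enzyme is Sfp with the accession as filed and its product quenches rhodamine fluorescence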
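Buffer: 50 mM Hepes-Na pH 7.6, 10 mM MgCl2, 0.01% Nonidet P-40, 0.01% BSA. Enzyme 15 nM, pre-exposed to compound 15 min; substrates then added and fluorescence change tracked over 30 min.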
BAZ2B inh: qHTS Assay for Inhibitors of BAZ2B | AlphaScreen BAZ2B-H3K14Ac peptide displacement | Bromodomain adjacent to zinc finger domain protein 2B (Homo sapiens), Q9UIF8 | Potency, µM (titrated, usually from 114 µM), hits mostly inhibitors | hit rate 4.4% among 360,000 | AID 504333, 2011; note: nearly all actives have a fitted effect of over 60% in size
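AlphaScreen displacement of biotin-H3(5-23)K14Ac peptide (50 nM final) from BAZ2B (50 nM final) in PBS pH 7.4, 0.01% Tween-20; complex preformed 30 min RT, then compounds (top 110 uM) 30 min RT, beads 20 min dark.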
HP1b chromo inh: HTS for Inhibitors of HP1-beta Chromodomain Interactions with Methylated Histone Tails. AlphaScreen HP1-beta / biotin-H3K9me3 peptide binding. Potency, µM (top dose mostly 114 µM), usual class: inhibitors. hit rate 0.56% among 390,000; note: nearly all actives have a fitted effect of over 70% in size
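HP1-beta protein (50 nM final) preincubated 30 min at room temperature with biotinylated H3(1-18)K9me3 peptide (50 nM) in PBS pH 7.4, 0.01% Tween-20, then compound added for 30 min. AlphaScreen streptavidin donor/nickel chelate acceptor beads (10 ug/mL final), 30 min dark, luminescence read.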
JMJD2A Tudor inh: qHTS Assay for Inhibitors of JMJD2A-Tudor Domain; Potency, µM (series often up to 114 µM), most hits filed as inhibitors; AID 504339, 2011; AlphaScreen JMJD2A-Tudor / H3K4me3 peptide binding; hit rate 4.4% among 390,000; Lysine-specific demethylase 4A (Homo sapiens), O75164; note: nearly all actives have a fitted effect of over 50% in size
G9a inh: qHTS Assay for Inhibitors of Histone Lysine Methyltransferase G9a. Histone-lysine N-methyltransferase EHMT2 (Homo sapiens), Q96KQ7. G9a H3K9 monomethylation, AlphaScreen, 2 h. Potency, µM (highest dose often 102 µM), usual class: inhibitors. hit rate 8.8% among 350,000; note: nearly all actives have a fitted effect of over 75% in size
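Step 1: enzyme (final 20 nM) with compound, 15 min RT. Step 2: substrate peptide 500 nM and SAM 20 uM, 2 h RT. Step 3: anti-H3K9me1 antibody and AlphaScreen beads, 10 min, then plate read.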
Each line names hits and unclear results; the compound was inactive in the other large screens. An excerpt weighted towards active compounds, which were near 12% of everything screened. Calls come from the whole dose curve; as a rule, active = well fitted curve in the direction sought with a large enough effect; inconclusive = small, poorly fitted or top-dose-only effect, or another doubt; inactive = no such curve, though single readings can be large; an effect the other way counts as inactive or inconclusive.

O=C(Cc1c(O)c2ccccc2[nH]c1=O)NCc1ccccc1F	G9a inh 71µM
CCOC(=O)Cn1nnnc1C(CC)N(Cc1cc2ccc(C)cc2[nH]c1=O)C1CCCC1 (stereo not given)	none
CC(=O)c1c(C)oc2c1C(=O)c1ccccc1C2=O	none
O=C(CC(=O)c1ccccc1)c1ccccc1	none (no result: BAZ2B inh)
CCOc1cc(/C=N/NC(=O)C(N)=O)cc(Br)c1O	G9a inh inconclusive
Cn1c(CCC(=O)Nc2cc(S(C)(=O)=O)ccc2Cl)nc2cc(S(=O)(=O)N3CCOCC3)ccc21	BAZ2B inh 79.4µM, G9a inh 10µM (no result: Sfp PPTase inh)
Cc1ccc(S(=O)(=O)N2CCOCC2)cc1NC(=O)COC(=O)COc1cccc2c1OC(C)(C)C2	none (no result: Sfp PPTase inh)
COc1cc(OC)cc(C(=O)OCC(=O)NCc2ccco2)c1	BAZ2B inh 50µM, JMJD2A Tudor inh inconclusive, G9a inh inconclusive (no result: Sfp PPTase inh)
CC1CCN(CCCNC(=O)c2ccc(Cn3c(=S)[nH]c4ccc(Br)cc4c3=O)cc2)CC1	BAZ2B inh inconclusive, G9a inh 18µM (no result: HP1b chromo inh, JMJD2A Tudor inh)
Cc1c(Cl)cccc1-c1ccc(CNCCSc2nnnn2-c2ccccc2)o1	BAZ2B inh inconclusive (no result: Sfp PPTase inh)
COC(=O)C(C)N1C(=O)S/C(=C\c2cc(C)n(-c3ccccn3)c2C)C1=O (stereo not given)	BAZ2B inh inconclusive, JMJD2A Tudor inh inconclusive, G9a inh 56µM
CCOC(=O)C1CCCN(C(=O)c2cc3c(=O)n4ccccc4nc3s2)C1 (stereo not given)	none
Cc1ccc(Oc2ncccc2NC(=O)CC2(CC(=O)O)CCCC2)c2c1CCC2	none
O=C1/C(=C/c2cccc(Br)c2)SC(=S)N1/N=C/c1cc([N+](=O)[O-])ccc1O	BAZ2B inh 35µM, JMJD2A Tudor inh inconclusive, G9a inh 40µM
COCCNC(=O)c1cnn(-c2cccc(C)c2)c1-n1cccc1	none (no result: Sfp PPTase inh)
Cc1c(C#N)c(NC(=O)CCl)n(Cc2ccc(F)cc2)c1C	G9a inh inconclusive
CCn1c(C)nc2cc(C(=O)NNS(=O)(=O)c3c(F)cc(F)c(Cl)c3F)ccc21	JMJD2A Tudor inh 25µM, G9a inh 40µM
Cc1cc(N2CCN(C(c3ccccc3)c3ccccc3)CC2)n2ncnc2n1	Sfp PPTase inh inconclusive, JMJD2A Tudor inh inconclusive
Oc1ccc(/C=N/Nc2ccc(C(F)(F)F)cn2)cc1	none
CCOC(=O)N1CCN(c2c(NCCN(C)Cc3ccccc3)c(=O)c2=O)CC1	G9a inh 56µM
Cc1cc(C)n2nc(C(=O)OCC(=O)c3ccc(F)cc3)nc2n1	G9a inh 56.2µM (no result: Sfp PPTase inh)
O=C(COc1ccc2ccc(=O)oc2c1)NCc1ccccn1	none (no result: G9a inh)
CC[N+]1=C(C)C(C)(C)c2cc(C)ccc21	BAZ2B inh 45µM, G9a inh inconclusive
NC(=O)NC(=O)CC1S/C(=N/N=C/c2ccccc2)NC1=O (stereo not given)	none
O=[N+]([O-])c1ccc(-c2ccc(/C=N/n3cnnc3)o2)c(Br)c1	BAZ2B inh inconclusive, JMJD2A Tudor inh inconclusive, G9a inh 50µM
O=C(N/C(=C/c1cccnc1)C(=O)N1CCCCCC1)c1ccccc1	none
Cc1ccc(CNCC(=O)Nc2cccc(S(=O)(=O)NC3=NCCCCC3)c2)cc1	BAZ2B inh inconclusive, HP1b chromo inh inconclusive, JMJD2A Tudor inh 7.9µM, G9a inh 40µM
Fc1cc(F)c(F)c(SCCc2ccncc2)c1F	Sfp PPTase inh inconclusive, HP1b chromo inh inconclusive, JMJD2A Tudor inh 28µM, G9a inh inconclusive
CSc1cnn(-c2ccccc2)c(=O)c1SC	Sfp PPTase inh 79.4µM
O=C1C2C3C=CC(CC3)C2C(=O)N1c1ccccc1F (stereo not given)	none
Cc1ccc2c(c1)[C@@H]1CN(C)CC[C@@H]1N2S(=O)(=O)c1ccc([N+](=O)[O-])cc1	BAZ2B inh inconclusive, JMJD2A Tudor inh inconclusive, G9a inh inconclusive

Source: PubChem BioAssay (National Center for Advancing Translational Sciences (NCATS))
